Data on 64 compounds can be found in the antibiotic and cytotoxicity screens of Wong et al. (2023).

Out of some 39,000 compounds screened, about 3,300 (8.5%) were called active. The sample as a whole holds a higher share of actives than the screen did.

For the test, the system named is HepG2. The test can be described thus: cytotoxicity call (relative viability < 0.9). The settings on record: 10 µM.
For the compound `COc1ccc(-c2cnc3c(c2)C(=O)N([C@@H](C)CO)C[C@@H](C)[C@H](CN(C)C(=O)C2CCOCC2)O3)cc1`, the cytotoxicity call was “inactive”.

Consider `C[C@H]1CN([C@@H](C)CO)C(=O)c2cc(C#Cc3cccnc3)cnc2O[C@@H]1CN(C)S(=O)(=O)c1ccccc1F`, for which the cytotoxicity call was “inactive”.

As to `N[C@@H](Cc1ccc(F)cc1)C(=O)O`, the cytotoxicity call was “inactive”.

For the compound `C[C@@H]1CN([C@H](C)CO)C(=O)c2cc(NC(=O)Nc3ccc(F)cc3)ccc2O[C@@H](C)CCCCO[C@@H]1CN(C)S(=O)(=O)c1ccc(F)cc1`, the cytotoxicity call is “inactive”.

Consider `O=C1C(=O)N(C[C@@H](O)COc2cccc3ccccc23)C(=O)C(=O)N1C[C@@H](O)COc1cccc2ccccc12`, for which the cytotoxicity call was “inactive”.

`CN(C)CC(=O)N1CC(=O)N2[C@H](CO)[C@@H](c3ccc(C#Cc4cccnc4)cc3)[C@@H]2C1`: the cytotoxicity call was “inactive”.

As for `C[C@@H]1CCCCO[C@H](CN(C)C(=O)NC2CCCCC2)[C@@H](C)CN([C@H](C)CO)C(=O)c2cc(NC(=O)Nc3ccc(C(F)(F)F)cc3)ccc2O1`, the cytotoxicity call is “inactive”.

In the case of `C[C@@H]1CN([C@H](C)CO)C(=O)c2c(c3ccccc3n2C)-c2ccccc2CO[C@@H]1CN(C)C(=O)Nc1ccc(-c2ccccc2)cc1`, the cytotoxicity call was “inactive”.

`C[C@H]1CN([C@@H](C)CO)C(=O)c2cc(C#CC3CC3)cnc2O[C@H]1CN(C)S(=O)(=O)c1cccc(F)c1`: the cytotoxicity call is “inactive”.

For `COCCOC(=O)N1C(=O)[C@@]2(c3ccccc31)[C@H](C(=O)N1CCc3cc(OC)c(OC)cc3C1)[C@H]1C(=O)O[C@H](c3ccccc3)[C@H](c3ccccc3)N1[C@@H]2c1ccc(O)cc1`, the cytotoxicity call is “inactive”.

Consider `COc1ccc(C#Cc2ccc3c(c2)O[C@@H](CN(C)C(=O)c2ccccn2)[C@@H](C)CN([C@@H](C)CO)S3(=O)=O)cc1`, for which the cytotoxicity call is “inactive”.

On to `C[C@H](CO)N1C[C@H](C)[C@H](CN(C)Cc2ccc(Oc3ccccc3)cc2)Oc2ccc(NC(=O)NC3CCCCC3)cc2C1=O`, for which the cytotoxicity call is “inactive”.

Regarding `CCCN(C)C[C@@H]1OCCCC[C@H](C)Oc2ccc(NC(=O)Nc3ccc(F)cc3)cc2C(=O)N([C@@H](C)CO)C[C@@H]1C`, the cytotoxicity call is “inactive”.

As to `C[C@@H]1CN([C@H](C)CO)C(=O)c2cc(NC(=O)Cc3ccccc3)ccc2O[C@H]1CN(C)S(=O)(=O)c1cccs1`, the cytotoxicity call was “inactive”.

As to `C[C@@H]1CN([C@@H](C)CO)C(=O)c2cccc(NC(=O)Nc3ccc(F)cc3)c2O[C@@H]1CN(C)Cc1ccc(Oc2ccccc2)cc1`, the cytotoxicity call is “inactive”.

Regarding `COCCOC(=O)C1=C(C)NC(C)=C(C(=O)OCC=Cc2ccccc2)C1c1cccc([N+](=O)[O-])c1` (centres undefined), the cytotoxicity call is “active”.

For the compound `CC(C)COC(=O)CNc1n[nH]c(=O)[nH]c1=O`, the cytotoxicity call was “inactive”.

In the case of `CN(C)CCCC[C@@H]1NC(=O)[C@H]2C[C@@H](C(=O)NCCCCCNC(=O)CS)[C@@H](c3ccc(O)cc3)N2C1=O`, the cytotoxicity call was “inactive”.

Regarding `Clc1ccc2c(c1)CCc1cccnc1C2=C1CCNCC1`, the cytotoxicity call is “active”.

Regarding `CCCNC(=O)Nc1ccc2c(c1)C(=O)N(C)C[C@@H](OC)[C@@H](C)CN(Cc1ccc(-c3ccccn3)cc1)[C@H](C)CO2`, the cytotoxicity call is “inactive”.

As for `Cc1ccc(S[C@]2(C(=O)NC(C)C)CC(=O)N(Cc3ccccc3C(F)(F)F)[C@@H]2c2ccc(CO)cc2I)cc1`, the cytotoxicity call was “inactive”.

For `C[C@H]1CN([C@@H](C)CO)C(=O)Cc2cc(NC(=O)Nc3ccc(C(F)(F)F)cc3)ccc2O[C@@H]1CN(C)C(=O)Nc1cccc2ccccc12`, the cytotoxicity call was “inactive”.

With `C[C@H]1CCCCO[C@@H](CN(C)C(=O)Nc2ccc(C(F)(F)F)cc2)[C@@H](C)CN([C@@H](C)CO)C(=O)c2cc(NC(=O)Cc3ccccc3)ccc2O1`, the cytotoxicity call is “inactive”.

For `C[C@@H]1CN([C@H](C)CO)C(=O)c2cc(NS(C)(=O)=O)ccc2O[C@@H]1CN(C)S(=O)(=O)c1ccc(F)cc1`, the cytotoxicity call was “inactive”.

For the compound `C[C@@H]1CCCCO[C@@H](CN(C)Cc2ccncc2)[C@@H](C)CN([C@@H](C)CO)C(=O)c2cc(NC(=O)CCC(F)(F)F)ccc2O1`, the cytotoxicity call is “inactive”.

For `COc1ccc(NC(=O)Nc2ccc3c(c2)C(=O)N([C@H](C)CO)C[C@@H](C)[C@H](CN(C)C(=O)Nc2ccccc2)OCCCC[C@@H](C)O3)cc1`, the cytotoxicity call was “inactive”.

With `CCCOc1ccc2nc(NC(=O)OC)[nH]c2c1`, the cytotoxicity call is “active”.

For the compound `C[C@H]1CN([C@@H](C)CO)C(=O)CCCn2cc(nn2)CO[C@@H]1CN(C)Cc1ccc(C(=O)Nc2ccccc2N)cc1`, the cytotoxicity call is “inactive”.

Regarding `Cc1ccc(S(=O)(=O)N(C)C[C@@H]2Oc3ccc(NS(=O)(=O)c4cccs4)cc3CC(=O)N([C@H](C)CO)C[C@@H]2C)cc1`, the cytotoxicity call was “inactive”.

Turning to `Cn1c(=O)c2c(ncn2CC(=O)N2CCN(c3ccccc3F)CC2)n(C)c1=O`, the cytotoxicity call is “inactive”.

As for `COc1ccc(S(=O)(=O)N(C)C[C@H]2Oc3ccc(NC(=O)Cc4ccccc4)cc3CC(=O)N([C@H](C)CO)C[C@@H]2C)cc1`, the cytotoxicity call is “inactive”.

As for `O=C(C[C@H]1C=C[C@H](NC(=O)Cc2ccccn2)[C@H](CO)O1)NCCc1ccncc1`, the cytotoxicity call was “inactive”.

As for `C[C@H](CO)N1C[C@H](C)[C@@H](CN(C)Cc2ccc(Cl)c(Cl)c2)OCCCC[C@H](C)Oc2ccc(NC(=O)Cc3ccccc3)cc2C1=O`, the cytotoxicity call is “active”.

For `C[C@@H]1CN([C@H](C)CO)C(=O)c2cccc(NS(=O)(=O)c3ccc(F)cc3)c2O[C@@H]1CN(C)S(=O)(=O)c1cccs1`, the cytotoxicity call is “inactive”.

For the compound `C[C@@H]1CN([C@H](C)CO)C(=O)CCCn2nncc2CO[C@H]1CN(C)C(=O)c1cc(-c2ccccc2)on1`, the cytotoxicity call is “inactive”.

For the compound `C[C@@H]1CCCCO[C@@H](CN(C)Cc2ccc(C(F)(F)F)cc2)[C@H](C)CN([C@H](C)CO)C(=O)c2cc(NC(=O)Nc3ccccc3)ccc2O1`, the cytotoxicity call was “active”.

With `Cc1noc(C)c1S(=O)(=O)N(C)C[C@H]1Oc2ccc(NS(C)(=O)=O)cc2CC(=O)N([C@@H](C)CO)C[C@@H]1C`, the cytotoxicity call is “inactive”.

For `O=C(C[C@H]1C=C[C@@H](NS(=O)(=O)c2ccccc2)[C@H](CO)O1)NCc1ccncn1`, the cytotoxicity call is “inactive”.

Regarding `C[C@H]1CN([C@@H](C)CO)C(=O)c2cc(C#Cc3ccc(F)cc3)cnc2O[C@H]1CN(C)Cc1ccccn1`, the cytotoxicity call is “inactive”.

Regarding `O=C(C[C@@H]1CC[C@H]2[C@@H](COC[C@H](O)CN2S(=O)(=O)c2cccc(F)c2)O1)NCCCN1CCOCC1`, the cytotoxicity call was “inactive”.

With `COC(=O)CSc1cc(C)nc(N)n1`, the cytotoxicity call was “inactive”.

Regarding `Cc1noc(C)c1S(=O)(=O)Nc1ccc2c(c1)C(=O)N([C@@H](C)CO)C[C@H](C)[C@H](CN(C)Cc1ccc(C(F)(F)F)cc1)OCCCC[C@@H](C)O2`, the cytotoxicity call is “active”.

Take `O=C(O)CCN1CCCC1=O`: the cytotoxicity call is “inactive”.

Take `CCCN(C)C[C@H]1OCCCC[C@@H](C)Oc2ccc(NC(=O)Nc3ccc(C(F)(F)F)cc3)cc2C(=O)N([C@H](C)CO)C[C@H]1C`: the cytotoxicity call was “inactive”.

As to `C[C@H]1CN([C@@H](C)CO)C(=O)c2cccc(NC(=O)Nc3ccc(F)cc3)c2O[C@H]1CN(C)Cc1ccc(Cl)c(Cl)c1`, the cytotoxicity call is “inactive”.

Regarding `C[C@H](CO)N1C[C@H](C)[C@@H](CN(C)Cc2ccc(Cl)c(Cl)c2)Oc2ccc(NC(=O)Nc3cccc4ccccc34)cc2CC1=O`, the cytotoxicity call was “inactive”.

As for `C[C@@H]1CCCCO[C@@H](CN(C)C(=O)NC2CCCCC2)[C@@H](C)CN([C@H](C)CO)C(=O)c2cc(NC(=O)c3ccncc3)ccc2O1`, the cytotoxicity call is “inactive”.

With `C[C@H]1CN([C@@H](C)CO)C(=O)Cc2cc(NC(=O)Nc3ccccc3)ccc2O[C@H]1CN(C)S(=O)(=O)c1cn(C)cn1`, the cytotoxicity call is “inactive”.

`C=C[C@](C)(O)CCC=C(C)C`: the cytotoxicity call was “inactive”.

`C[C@@H]1CCCCO[C@@H](CN(C)Cc2ccc(C(=O)Nc3ccccc3N)cc2)[C@@H](C)CN([C@H](C)CO)C(=O)c2cc(NC(=O)c3ccncc3)ccc2O1`: the cytotoxicity call is “inactive”.

As for `C[C@H]1CN([C@@H](C)CO)C(=O)c2cc(NC(=O)Cc3cn(C)c4ccccc34)ccc2O[C@@H]1CN(C)Cc1ccc(Cl)c(Cl)c1`, the cytotoxicity call is “inactive”.

Take `C[C@@H]1CN([C@H](C)CO)C(=O)c2cc(NS(=O)(=O)c3ccc(Cl)cc3)ccc2O[C@@H](C)CCCCO[C@H]1CN(C)S(=O)(=O)c1ccc(Cl)cc1`: the cytotoxicity call is “inactive”.

As for `O=C1CN(S(=O)(=O)Cc2ccccc2)C[C@@H]2[C@@H](c3ccc(C#Cc4cccc(F)c4)cc3)[C@@H](CO)N12`, the cytotoxicity call is “active”.

`C[C@@H]1CN([C@H](C)CO)C(=O)Cc2cc(NC(=O)Nc3cccc4ccccc34)ccc2O[C@@H]1CN(C)Cc1ccc(C(F)(F)F)cc1`: the cytotoxicity call was “active”.

`C[C@@H]1CN([C@@H](C)CO)C(=O)Cc2cc(NC(=O)Nc3ccccc3)ccc2O[C@@H]1CN(C)Cc1ccc(C(F)(F)F)cc1`: the cytotoxicity call is “active”.

In the case of `COc1ccc(NC(=O)Nc2ccc3c(c2)C(=O)N([C@H](C)CO)C[C@@H](C)[C@H](CN(C)Cc2ccccc2)OCCCC[C@H](C)O3)cc1`, the cytotoxicity call is “active”.

Regarding `C[C@@H]1CCCCO[C@H](CN(C)S(=O)(=O)c2ccc(Cl)cc2)[C@@H](C)CN([C@@H](C)CO)C(=O)c2cc(NC(=O)Nc3cccc4ccccc34)ccc2O1`, the cytotoxicity call was “inactive”.

Take `COc1ccc(S(=O)(=O)Nc2ccc3c(c2)C(=O)N([C@@H](C)CO)C[C@@H](C)[C@@H](CN(C)C(=O)Nc2cccc4ccccc24)OCCCC[C@@H](C)O3)cc1`: the cytotoxicity call was “inactive”.

On to `C[C@@H]1CCCCO[C@H](CN(C)Cc2ccc(C(=O)O)cc2)[C@H](C)CN([C@H](C)CO)C(=O)c2cc(NS(=O)(=O)c3ccc(F)cc3)ccc2O1`, for which the cytotoxicity call was “inactive”.

Take `C[C@@H]1CCCCO[C@@H](CN(C)C(=O)Nc2ccc3c(c2)OCO3)[C@H](C)CN([C@H](C)CO)C(=O)c2cc(NC(=O)Nc3ccccc3)ccc2O1`: the cytotoxicity call was “active”.

Take `C[C@H]1CN([C@@H](C)CO)C(=O)c2cccc(NC(=O)Nc3ccc(C(F)(F)F)cc3)c2O[C@@H]1CN(C)C(=O)Nc1ccccc1`: the cytotoxicity call is “active”.

With `C[C@@H]1CN([C@@H](C)CO)C(=O)c2cc(NC(=O)NC3CCCCC3)ccc2O[C@@H](C)CCCCO[C@H]1CN(C)CC1CCCCC1`, the cytotoxicity call is “active”.

As for `C[C@@H]1CN([C@H](C)CO)C(=O)c2cc(NC(=O)Nc3ccc4c(c3)OCO4)ccc2O[C@@H](C)CCCCO[C@@H]1CN(C)Cc1ccc(C(F)(F)F)cc1`, the cytotoxicity call was “inactive”.

Consider `C[C@]1(C(=O)NCc2ccccc2)c2ccccc2C(=O)N(Cc2ccccc2)[C@H]1c1ccc(COC(=O)NCCCCCC(=O)NO)cc1`, for which the cytotoxicity call was “inactive”.
